# Laboratory results reported in PubChem BioAssay AID493030 (The Scripps Research Institute Molecular Screening Center, 2011).
# Screen size: about 2,300 compounds; about 1,500 (65%) were called active. The set was probably picked from earlier hits. These entries were drawn from the full list. Values without a mark were called inactive.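 How the source made its calls: active means mean inhibition over three repeats above a set limit taken from the earlier primary screen (cut at about 30% in these data); inactive means the rest.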
# Target: Platelet-activating factor acetylhydrolase 2, cytoplasmic (Homo sapiens) (UniProt Q99487)
# Experiment: PAFAH2 enzyme inhibitors, confirmation, biochemical, fluorescence polarization, human (AID 493030);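 further: inhibitor blocks binding of rhodamine activity probe so polarization falls; 0% = enzyme with DMSO and 100% = wells lacking PAFAH2 protein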
# Details: recombinant PAFAH2, FP-rhodamine activity probe, at 3.39 µM, active compounds read high
row,Structure (SMILES),inhibition
1,COc1ccc(C(=O)O/N=C(\N)Cc2ccc(Cl)cc2Cl)cc1OC,80.9% (active)
2,COc1ccc(NC(=O)CC(NC(C)c2ccccc2)C(=O)O)cc1 (stereo not drawn),1.53%
3,O=C(COC(=O)/C=C/c1ccc(Br)o1)Nc1cccc(S(=O)(=O)N2CCOCC2)c1,26.4%
4,Cc1c(Cl)cnc(NC(=O)COC(=O)C2CCCC2)c1Cl,15.8%
5,CC(=O)c1c(C)[nH]c(C(=O)OCC(=O)NCCC(C)C)c1C,22.4%
6,O=C(COC(=O)c1ccc2c(c1)OCCO2)NCc1ccccc1,45.8% (active)
7,O=C(c1cccnc1)N(c1cc2sc(=O)oc2c2ccccc12)S(=O)(=O)c1ccccc1,25%
8,CC(NC(=O)COC(=O)c1ccc2c(c1)OCO2)c1ccccc1 (stereo not drawn),45.8% (active)
9,O=C(ON=C1CCN(S(=O)(=O)c2ccccc2)CC1)c1ccc(Cl)cc1,87.2% (active)
10,COc1cc(/C=C/C(=O)OCC(=O)NCCCc2ccccc2)ccc1O,35.2% (active)
11,Cc1ccc2c(=O)oc(N(C)C)nc2c1,38.2% (active)
12,O=C(COC(=O)c1ccc([N+](=O)[O-])o1)NC12CC3CC(CC(C3)C1)C2,46.4% (active)
13,CC(C)(C)c1csc(NC2=NS(=O)(=O)c3ccccc32)n1,29.4%
14,O=C(COC(=O)c1ccccc1)Nc1cccc(S(=O)(=O)N2CCOCC2)c1,33.4% (active)
15,O=C(COC(=O)c1ccccc1Cl)NC1CCCCCCC1,70.3% (active)
16,C=CCOc1ccc(/C=C/C(=O)OCC(=O)NC2CCCCCC2)cc1,77.1% (active)
17,COc1ccccc1CNC(=O)COC(=O)c1cccs1,41.8% (active)
18,COc1ccc(/C=N/N(C)C2=NS(=O)(=O)c3ccccc32)cc1OC,9.39%
19,O=c1[nH]n(-c2ccc([N+](=O)[O-])cc2)c(=O)c2ccccc12,32.6% (active)
20,Cc1oc2cc(Br)c(O)c(Br)c2c1C(=O)c1ccccc1,49.5% (active)
21,Cc1ccc(NC(=O)COC(=O)C2CC2)cc1S(=O)(=O)N1CCOCC1,61.3% (active)
22,C/C=C/C=C/C(=O)OCC(=O)Nc1ccc(Cl)cc1,82.9% (active)
23,O=C(COC(=O)c1cccc(Cl)c1)NC1CCCCCCC1,67.1% (active)
24,CCc1c(SCCC(=O)O)nc2ccccc2c1C,-1.24%
25,CCC1OC(c2ccc([N+](=O)[O-])cc2)=Nc2ccccc21 (stereo not drawn),13.7%
26,COc1ccc(C2=NN(c3nc4ccccc4s3)C(=O)C2)cc1,46.9% (active)
27,O=C(COC(=O)c1ccccc1C(=O)c1ccccc1)c1ccco1,33.5% (active)
28,Cc1ccc(/C=C/C(=O)OCC(=O)NCc2ccc(Cl)cc2)o1,42.2% (active)
